# Results as given in PubChem BioAssay AID2761 (The Scripps Research Institute Molecular Screening Center, 2010).
# The other results are listed elsewhere or left out. A number with no mark means an inactive call. The source made the active and inactive calls. Cut-off read from the data, not from the text of the source: active = inhibition above about 38%; inactive = the rest.
# Target: Serine protease Rv3671c (Mycobacterium tuberculosis (strain ATCC 25618 / H37Rv)) (UniProt P9WHR9)
# Test: M. tuberculosis Rv3671c protease inhibition confirmation – biochemical, fluorescence polarization, M. tuberculosis H37Rv (AID 2761)
# Settings: at 5.96 µM; hits give high values
# Chain of Serine protease Rv3671c (Mycobacterium tuberculosis (strain ATCC 25618 / H37Rv)) (P9WHR9 whole entry, looked up): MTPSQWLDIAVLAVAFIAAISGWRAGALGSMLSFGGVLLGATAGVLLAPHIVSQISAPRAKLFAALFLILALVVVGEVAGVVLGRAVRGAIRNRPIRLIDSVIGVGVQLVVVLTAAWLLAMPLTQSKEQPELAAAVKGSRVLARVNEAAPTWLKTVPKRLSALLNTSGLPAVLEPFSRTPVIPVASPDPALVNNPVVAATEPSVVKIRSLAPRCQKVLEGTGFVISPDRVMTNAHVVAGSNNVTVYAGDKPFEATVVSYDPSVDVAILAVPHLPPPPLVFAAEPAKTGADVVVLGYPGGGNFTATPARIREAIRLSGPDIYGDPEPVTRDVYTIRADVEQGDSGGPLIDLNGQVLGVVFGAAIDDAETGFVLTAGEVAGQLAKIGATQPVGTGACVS
row,Structure (SMILES),inhibition
1,c1ccc2[nH]c(-c3nc4ccccc4[nH]3)nc2c1,66.6% (active)
2,COCCOC(=O)c1sc(=S)n(CCOC)c1N,28.9%
